High-throughput results (PubChem BioAssay)
This is a sample that favours compounds with a hit; in the whole collection about 4.6% have one here.
FXN GAA850 act – frataxin GAA850 promoter activation; HEK293 lucGAA850 FXN promoter luciferase reporter, 24 h; percent of 10 µM SAHA response; activation, % at 6 µM; actives 0.56% (n = 360,000); AID 540364;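 active = activation above the average of all compounds screened plus 3 SD, cutoff fixed separately per campaign, cut at about 7.5% in these data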
HSF1 inhib – HSF1 inhibition; NIH3T3-HGL HSE-luciferase, MG132-induced, luminescence 8 h; hits give low values; activity change, negative = inhibition, % at 7.5 µM (by protocol); actives 0.77% (n = 300,000); AID 2098;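 active = more than half of replicate wells show activity change below -50%, luminescence cut by over half; inconclusive = some wells, but at most half, below -50%; inactive = no replicate well below -50%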;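 also: luciferase reports HSF-1 transcriptional activity via heat shock element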
AHR activator – human AHR activation; actives 2.5% (n = 320,000); AHR-responsive luciferase reporter cells, luminescence; P35869; activation, % at 5 µM; in the data active = activation above about 47%
Target sequence (P35869 whole entry, looked up): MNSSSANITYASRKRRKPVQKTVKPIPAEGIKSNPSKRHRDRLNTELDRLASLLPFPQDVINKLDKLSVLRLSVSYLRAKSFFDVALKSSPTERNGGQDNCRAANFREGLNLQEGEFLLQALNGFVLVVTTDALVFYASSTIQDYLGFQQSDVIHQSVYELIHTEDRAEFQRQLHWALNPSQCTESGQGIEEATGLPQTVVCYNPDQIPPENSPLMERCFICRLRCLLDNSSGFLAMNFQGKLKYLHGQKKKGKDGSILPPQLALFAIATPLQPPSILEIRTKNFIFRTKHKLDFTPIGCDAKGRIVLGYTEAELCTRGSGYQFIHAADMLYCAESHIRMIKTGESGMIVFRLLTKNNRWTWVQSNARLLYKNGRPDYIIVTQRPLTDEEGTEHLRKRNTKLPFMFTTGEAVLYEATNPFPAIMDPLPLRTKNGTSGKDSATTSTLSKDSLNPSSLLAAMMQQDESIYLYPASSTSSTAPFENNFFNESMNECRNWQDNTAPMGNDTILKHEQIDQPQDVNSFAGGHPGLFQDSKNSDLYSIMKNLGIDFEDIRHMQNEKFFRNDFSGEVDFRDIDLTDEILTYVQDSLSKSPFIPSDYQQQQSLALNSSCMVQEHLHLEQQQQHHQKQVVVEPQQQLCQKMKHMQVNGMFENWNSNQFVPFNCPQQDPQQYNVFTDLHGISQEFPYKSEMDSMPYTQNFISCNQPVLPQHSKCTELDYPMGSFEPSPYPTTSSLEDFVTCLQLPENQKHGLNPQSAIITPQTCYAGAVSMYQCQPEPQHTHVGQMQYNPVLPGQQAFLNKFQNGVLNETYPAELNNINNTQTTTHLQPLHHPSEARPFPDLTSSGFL
HSF1 activator – increases HSF-1 driven luciferase reporter signal; NIH3T3-HGL HSF-1 luciferase reporter, MG132, 8 h; 100% = twice DMSO control signal; activation, % at 9 µM; actives 1.7% (n = 300,000); AID 504408;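 active = mean replicate activation of at least 50% with a set share of replicates each reaching 50%; inconclusive = only one of those two conditions met; inactive = mean below 50% and too few replicates reaching it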
GAA30 counter – GAA30 FXN promoter activation counter-screen | HEK293 lucGAA30 FXN promoter luciferase, 24 h; DMSO = 0%, 5 µM ipriflavone = 100% | shares compounds with FXN GAA850 act | actives 66% (n = 1,900) | activation, % at 6 µM;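 active = mean activation above the mean of solvent-only control wells plus 3 SD, cut at about 22% in these data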;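 also: counterscreen of GAA850 promoter hits where activity marks nonselective or luminescence artifacts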
GAA850 confirm – confirmation of GAA850 frataxin (FXN) promoter activators; shares compounds with FXN GAA850 act; HEK293 lucGAA850 FXN promoter luciferase reporter, 24 h; 100% = activation by SAHA; activation, % at 6 µM; actives 86% (n = 1,900); AID 588351;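 active = mean activation above a set limit taken from the primary screen, cut at about 8% in these data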
Large screens that a line does not name were inactive (follow-up assays come after a bar, where shown).

Oc1ccc(/C=N\Nc2nncc(-c3ccccc3)n2)cc1	FXN GAA850 act 8.7 | GAA30 counter 40 | GAA850 confirm 18
Cc1ccc(C)c(OCC(=O)Nc2ccc(C(=O)O)cc2NC(=O)COc2cc(C)ccc2C)c1	none
O=C(c1cc2ccccc2o1)c1cccs1	FXN GAA850 act 8.3 | GAA30 counter 117 | GAA850 confirm 40
COc1ccc(Nc2cc(C)nc3ccc(OC)cc23)cc1	none
O=c1c2ccccc2n2c(-c3cccc(Cl)c3)nnc2n1Cc1ccccc1	none
O=C(Nc1nnc(-c2ccccc2F)s1)C1CCN(S(=O)(=O)c2ccc(Cl)cc2)CC1	none (no result: HSF1 inhib, HSF1 activator)
CC(/C=C/c1ccc(OCc2ccccc2)cc1)=N\O	FXN GAA850 act 7.9, HSF1 activator inconclusive | GAA30 counter 117 | GAA850 confirm 38
N#C/C(=C/c1ccc(O)c(O)c1)c1nc2ccccc2[nH]1	FXN GAA850 act 9.2 | GAA30 counter 102 | GAA850 confirm 39
COc1ccc(NC(=O)CCOc2ccccc2C)cc1S(=O)(=O)N1CCCCC1	none
CCCS(=O)(=O)C/C(N)=N/OC(=O)c1ccccc1Cl	none
Cc1cccc(C)c1NC(=O)C1c2cccc[n+]2CC(=O)N1Cc1cccs1 (stereo unspecified)	none
O=S(=O)(NCC(Nc1ccc(Cl)cc1)c1ccccc1)c1ccc(Cl)cc1 (stereo unspecified)	FXN GAA850 act 8.5 | GAA30 counter inactive | GAA850 confirm 10.0
Cc1ccc(/C=N\Nc2cn[nH]c(=O)c2Cl)cc1	FXN GAA850 act 11 | GAA30 counter 104 | GAA850 confirm 32
O=C(N(c1ccccn1)c1ccccn1)C12CC3CC(CC(Cl)(C3)C1)C2	FXN GAA850 act 8.4 | GAA30 counter inactive | GAA850 confirm inactive
N#C/C(=C\c1cccs1)C(=O)Nc1nccs1	FXN GAA850 act 9.2, HSF1 activator 60 | GAA30 counter 106 | GAA850 confirm 28
O=C(c1cnn(-c2cccc(F)c2)c1)c1ccccc1O	none
COc1cc(NC(=O)Cn2ncc(Cl)c(Cl)c2=O)c(C)cc1[N+](=O)[O-]	FXN GAA850 act 12, HSF1 inhib -93 (no result: AHR activator) | GAA30 counter inactive | GAA850 confirm inactive
CC(=O)N1CCc2cc(S(=O)(=O)NCCCN3CCC(C)CC3)ccc21	none
CC(=O)c1cccc(-c2ccnc3c2CC(C(=O)Nc2ccc(Cl)cc2)O3)c1 (stereo unspecified)	none (no result: HSF1 inhib, AHR activator, HSF1 activator)
CCOc1ccccc1OCC(=O)Nc1ccc(S(=O)(=O)Nc2nc(C)cc(C)n2)cc1	none
CCN(CC)C(=O)c1[nH]cnc1C(=O)N[C@H](C)c1ccccc1	none (no result: HSF1 inhib, HSF1 activator)
Cc1ccc(C)c(-n2cc(CNCCCn3cccn3)c(-c3ccccc3)n2)c1	FXN GAA850 act 11 | GAA30 counter inactive | GAA850 confirm inactive
COC(=O)N1[C@H](C)C=C[C@]1(Cc1ccccc1)C(=O)NCCCNc1ncc(C(F)(F)F)cc1Cl	FXN GAA850 act 7.8 | GAA30 counter 23 | GAA850 confirm 11
COc1ccc(NC(=O)C(OC)c2ccccc2)cc1Cl (stereo unspecified)	none
CCOC(=O)c1sc(Nc2nc3c(F)cccc3s2)cc1C	FXN GAA850 act 11, AHR activator 52, HSF1 activator inconclusive | GAA30 counter 106 | GAA850 confirm 42
O=c1c2ccccc2c(C=NCCCN2CCOCC2)c(O)n1Cc1ccc2c(c1)OCO2	none
CC(=O)N1CC(=O)N=C1SCC(=O)Nc1nc(C)c(-c2ccccc2)s1	FXN GAA850 act 8.0 | GAA30 counter 44 | GAA850 confirm 22
CCOC(=O)c1cnc(Nc2nc3ccccc3o2)nc1CSC(=S)N(CC)CC	FXN GAA850 act 11 | GAA30 counter 41 | GAA850 confirm 25
CCN(CC)CCN(C(=O)c1ccc(C(C)=O)cc1)c1nc2ccc(Cl)cc2s1	none (no result: HSF1 inhib, HSF1 activator)
CCN1CCN(C(=O)c2oc(=O)c3ccccc3c2-c2ccc(C)cc2)CC1	FXN GAA850 act 15 | GAA30 counter inactive | GAA850 confirm inactive
Cc1ccc[n+](CC(=O)Nc2cccc(Cl)c2)c1	none
N#CC1=C(N)N(c2ccccc2)C(c2cccc([N+](=O)[O-])c2)C1(C#N)C#N (stereo unspecified)	none
COc1ccc(-c2cnnc(N/N=C/c3ccc(O)cc3)n2)cc1	FXN GAA850 act 7.6, HSF1 activator 101 | GAA30 counter 68 | GAA850 confirm 36
COc1ccc(NC(=S)Nc2ccccn2)cc1	FXN GAA850 act 8.3 | GAA30 counter 109 | GAA850 confirm 32
CC(C)(C)N1C(=O)[C@H]2[C@@H](c3ccc(Br)cc3)N3C(=O)N(c4ccccc4)C(=O)[C@@]3(Cc3ccccc3)[C@H]2C1=O	FXN GAA850 act 9.9 | GAA30 counter inactive | GAA850 confirm 14
COc1ccc(C(=O)/C=C/c2ccc(OC)cc2OC)c(O)c1	none
CCOc1ccc2c(c1)c(N=Nc1cccc(C(=O)O)c1)c(O)n2C	FXN GAA850 act 8.8 | GAA30 counter 107 | GAA850 confirm 38
C#Cc1ccc([C@H]2C=C(C(=O)NCc3ccccc3)O[C@@H](OCc3ccc(CO)cc3)C2)cc1	none
CC(C)CCNc1nc2c(c(=O)n(Cc3cccc(F)c3)c(=O)n2C)n1C	none
COc1ccc(N2CCN(C(=O)CCc3c[nH]c4ccccc34)CC2)cc1	none
COc1ccc(/C=C/c2cc(C(=O)O)c3ccccc3n2)cc1	none (no result: HSF1 inhib, HSF1 activator)
CC(C)(C)N1C(=O)[C@H]2[C@@H](c3ccc(Br)cc3)N3C(=O)N(c4cccc(Br)c4)C(=O)[C@@]3(Cc3ccccc3)[C@H]2C1=O	FXN GAA850 act 15 | GAA30 counter inactive | GAA850 confirm 11
Cn1/c(=N/N=C/c2ccccn2)sc2ccccc21	FXN GAA850 act 10 (no result: HSF1 inhib, AHR activator, HSF1 activator) | GAA30 counter 114 | GAA850 confirm 35
COC(=O)c1c(NC(=O)Cc2cccs2)sc(C(=O)N2CCCCC2)c1C	FXN GAA850 act 9.2 | GAA30 counter inactive | GAA850 confirm 9.3
CC(=O)c1ccc(OCC(=O)N2CCCC2c2ccc3c(c2)OCCCO3)cc1 (stereo unspecified)	none (no result: HSF1 inhib, HSF1 activator)
CCn1c(/C=C/c2cc[n+](C)cc2)nc2ccccc21	none
Nc1cc(=O)[nH]c(=O)n1CCCc1ccccc1	none
CCOC(=O)c1[nH]c2ccc(OC)cc2c1NC(=O)c1ccccc1C(=O)O	FXN GAA850 act 8.0 | GAA30 counter 28 | GAA850 confirm 13
CC(=O)c1ccc(NC(=S)NC(=O)c2c(Cl)c(C)nn2C)cc1	FXN GAA850 act 8.8 | GAA30 counter 23 | GAA850 confirm inactive
CCC(Sc1nc(C)cc(=O)[nH]1)C(=O)Nc1nnc(C)s1 (stereo unspecified)	none
Nc1cc(-c2ccccc2)ccc1O	none
COc1ccc(-c2cc(-c3c(O)c(OC)c4occc4c3OC)[nH]n2)cc1OC	none
